The record followed here is PubChem BioAssay.

Assay [1] deals with Tumor necrosis factor receptor superfamily member 10B (Homo sapiens) (UniProt O14763). The assay can be described thus: viability loss of caspase-8 NB7 cells with TRAIL – with/without TRAIL, luminescence panel, confirmation (AID 651596). The following applies: NB7 neuroblastoma + caspase-8, TRAIL sensitization, NB7 Caspase-8, with TRAIL, mean of runs, at 10 µM, stronger effect = higher value.

Assay in assay [2]: as above
Particulars: NB7 neuroblastoma + caspase-8, without TRAIL, NB7 Caspase-8, without TRAIL, mean of runs, at 10 µM.

SMILES strings stand for the structures.

Tumor necrosis factor receptor superfamily member 10B (Homo sapiens), sequence (O14763 whole entry, looked up): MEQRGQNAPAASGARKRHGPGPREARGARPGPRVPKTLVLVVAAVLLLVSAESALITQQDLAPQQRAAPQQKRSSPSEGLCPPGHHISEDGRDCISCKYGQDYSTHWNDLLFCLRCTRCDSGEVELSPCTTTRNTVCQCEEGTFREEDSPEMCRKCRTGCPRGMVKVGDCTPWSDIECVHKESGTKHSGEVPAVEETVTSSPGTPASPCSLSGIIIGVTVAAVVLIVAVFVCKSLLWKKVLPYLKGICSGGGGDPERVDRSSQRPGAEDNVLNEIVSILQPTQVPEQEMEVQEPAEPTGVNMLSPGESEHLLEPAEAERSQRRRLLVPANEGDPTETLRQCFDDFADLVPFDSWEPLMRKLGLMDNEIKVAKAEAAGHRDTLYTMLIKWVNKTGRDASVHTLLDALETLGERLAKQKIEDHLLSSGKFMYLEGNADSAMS

Turning to `Nc1c(N(C(=O)Nc2ccc(Cl)c(Cl)c2)C2CCCC2)c(=O)[nH]c(=O)n1Cc1ccccc1`, the activity in assay [1] was 46.5%; in assay [2], 46%.
For `CCCCn1c(NS(=O)(=O)c2ccc(C)cc2)c(S(=O)(=O)c2ccccc2)c2nc3ccccc3nc21`, in that order: -5.92% and -15%.
For `CCCCCCC[N+](CC)(CC)CCCCc1ccc(Cl)cc1`, in that order: 43.9% and 47.1%.
For `COc1ccc(NC(=O)c2ccc3c(c2)OCCO3)cc1OC`, in that order: 51.8% and 51.2%.
For `CCOc1ccc(/C=N/Nc2ccccn2)cc1`, the figures for the activity in assay [1] and in assay [2] were 53.4% and 41.2%, respectively.
As for `O=C(C[C@H]1C[C@H](C(=O)N2CCCCC2)[C@@]2(CCc3ccccc3)c3[nH]c4ccc(Cl)cc4c3CCN2C1=O)NCCC1=CCCCC1`, the activity in assay [1] is 46.3%; in assay [2] it was 86.7%.
Take `COc1ccc2nc(Nc3ccccc3)sc2c1`: the values for the activity in assay [1] and in assay [2] were 49.2% and 38.6%, respectively.
On to `COc1cccc(C=NNc2nnc(NN=Cc3cccc(OC)c3OC)c3ccccc23)c1OC`, for which the activity in assay [1] was determined as 83.2%; in assay [2] it was 75%.
For `COc1ccc(NC(=O)c2cc3ccc(O)cc3o/c2=N\O)cc1` the same measures were 77.8% and 77.1%.
For `O=S(=O)(c1ccc(Br)cc1)N1CCN(c2ccc3nnc(-c4ccccc4)n3n2)CC1` the same measures were 76.2% and 64.3%.
For `Cc1ccccc1C(=O)O/N=C(\N)c1ccncc1`, the activity in assay [1] was found to be 61.6%; in assay [2], 76.3%.
For `Cc1ccc(-c2cnn(-c3ccccc3)c2N)cc1` the same measures were 78.6% and 77%.
For `Cc1ccc(/C(N)=N/OC(=O)c2ccc(C)cc2Cl)cc1`, in that order: 97.3% and 96.4%.
For `CC(=O)c1ccc(NC(=O)Nc2ccccc2)cc1`, in that order: 65.2% and 68.3%.
For `COc1ccc2c(n1)Sc1nc3ccccc3nc1N2`, the activity in assay [1] is 4.47%; in assay [2], 4.42%.
As to `CCCCC[C@@H](C)N1C[C@H](COCc2ccccc2)Oc2cc(N3CC[C@H](N(C)C)C3)ccc2S1(=O)=O`, the activity in assay [1] came to 12%; in assay [2] it was 45.6%.
For `CCN1CCCC1CNC(=O)c1ccc2c(c1)NC(=O)/C(=C\c1ccc(C)cc1)S2` (configuration not stated), in that order: 89.7% and 98.9%.
For `CC(C)OC(=O)Nc1ccc2c(c1)N(C(=O)N1CCN(C)CC1)c1ccccc1CC2` the same measures were 86.2% and 84.2%.
For `Brc1ccc(-c2cn3ccccc3n2)cc1`, in that order: 50.8% and 62.2%.
Regarding `CN(C)c1cccc(C(=O)Nc2nc3ccccc3[nH]2)c1`, the results for the activity in assay [1] and in assay [2] were 90.2% and 78.5%, respectively.
For `Cc1cc(-c2ccc(F)cc2)n2ncc(-c3ccccc3)c2n1` the same measures were 76.6% and 84.3%.
For `O=C1C(=C2CCc3ccccc32)Cc2ccccc21`, the activity in assay [1] is 41.5%; in assay [2], 48.9%.
For `Cc1ccccc1Nc1nc(N)c2ccccc2n1` the same measures were 63.9% and 59.8%.
As for `CC(=C/c1ccccc1)/C=N/NC(=O)c1cccs1`, the activity stood at 56% in assay [1] and 51.2% in assay [2].
Regarding `Cc1ccc2oc(-c3ccccc3)c(C(=O)O)c(=O)c2c1`, the activity turned out to be 29.9% in assay [1] and 39.2% in assay [2].
For `Oc1ccccc1-c1n[nH]c(-c2ccccc2O)n1` the same measures were 47.8% and 48.6%.
For `CSc1ccc(/C=C/C(=O)c2c(O)cc(C)oc2=O)cc1`, in that order: 78.7% and 82.2%.
For `Cc1cc(C)c2c(N)c(C(=O)Nc3nccs3)sc2n1` the same measures were 89.5% and 87.2%.
Take `Cn1sc(NC(=O)c2ccc(Cl)cc2)nc1=O`: the values for the activity in assay [1] and in assay [2] were 68.4% and 67%, respectively.
`OCC1OC(n2cnc3c(NCc4ccco4)ncnc32)C(O)C1O` (configuration not stated): the activity was found to be 46.1% in assay [1] and 54.3% in assay [2].
Turning to `COc1ccccc1NC(CC(=O)c1ccccc1)C(=O)OCC(=O)c1ccc(Br)cc1` (configuration not stated), the activity in assay [1] amounted to 65.4%; in assay [2] it was 57.2%.
For `O=C(NC1=NC2CCCCC2N1)c1ccccc1` (configuration not stated) the same measures were 62.8% and 52.1%.
For `O=C(CCl)N(Cc1ccccc1)c1ccccc1`, in that order: 99% and 98.9%.
Regarding `COc1ccc(C2C(O)C(c3c[nH]c4ccccc34)=NN2C(=O)CCl)cc1` (configuration not stated), the activity in assay [1] and in assay [2] was 99.2% throughout.
With `Brc1nc(-c2ccccc2)nc(-c2ccccc2)c1Br`, the activity is 98.9% in assay [1] and 99.2% in assay [2].
For `Cc1cc(NC(=O)c2cc3n(n2)C(C(F)(F)F)CC(c2ccco2)N3)no1` (configuration not stated), in that order: -11.1% and -14.8%.
For `Cc1cccc(Nc2nc(N)nc(CCl)n2)c1C`, in that order: 99% and 98.3%.
On to `C#Cc1cccc(Nc2nc(NCc3ccccc3OC)nc3ccsc23)c1`, for which the activity was 52.1% in assay [1] and 37.5% in assay [2].
For `Cc1ccc(C(=O)/C=C/Nc2ccccn2)cc1` the same measures were 86.9% and 79.8%.
For `N/C(=N\OC(=O)c1ccc(Cl)cc1)c1ccc(Cl)cc1`, in that order: 92.4% and 76.8%.
For `NC(Cc1ccccc1)c1csc(NC(=O)Nc2ccccc2Oc2ccccc2)n1` (configuration not stated), in that order: 61.5% and 78.7%.
For the compound `CCOC(=O)CSc1nc2cc(OC)ccc2cc1C#N`, the figures for the activity in assay [1] and in assay [2] were 74.7% and 80.4%, respectively.
As to `Cc1ccc(NC(=O)c2ccc3c(c2)OCCO3)cc1`, the activity turned out to be 76% in assay [1] and 73.2% in assay [2].
For `Cc1ccccc1C(=O)Nc1ccc2c(c1)OCCO2`, in that order: 61.1% and 63.2%.
Take `COc1ccc(-c2cc(=O)c3ccccc3s2)cc1`: the activity in assay [1] came out at 61.2%; in assay [2], 62%.
For `CN(C)CCCn1cnc2c(c1=N)C(c1ccccc1)c1ccc3ccccc3c1O2` (configuration not stated), in that order: 88.5% and 93.6%.
